Test results published in PubChem BioAssay AID931 (National Center for Advancing Translational Sciences (NCATS), 2007).
Inconclusive results are not listed. Where a call stands in place of a potency, no number is given. Activity calls are given as the source filed them. Calls come from the whole dose curve; as a rule, active = well fitted cell-killing curve with a large enough effect; inconclusive = small, poorly fitted or top-dose-only effect; inactive = flat fitted curve, though single readings scatter.

assay: Confirmation and Secondary Assay for Modulators of Hemoglobin Beta Chain Splicing at IVS2 654 locus: Cytotoxicity; conditions: HBB IVS2-654 splicing reporter cells; series mostly up to 46.1 µM
Description: NIH Chemical Genomics Center [NCGC]
NIH Molecular Libraries Screening Centers Network [MLSCN]
PI Name: Dr. Ryszard Kole
Modulation of Alternative Splicing as Therapy
Abnormal splicing is associated with a number of diseases, including cancer and genetic diseases such as cystic fibrosis, muscular dystrophy and beta-thalassemia. Alteration of disease associated splicing patterns provides a promising target for treatment. […] Mutations in the second intron of the b-globin gene at positions 654 or 705 are clinically relevant and cause mis-splicing which results in an out of frame gene product.
Examination of toxicity of select compounds in EGFP-654 HeLa Cells
HeLa cell lines were stably transfected with a construct in which the EGFP (enhanced green fluorescent protein) cDNA was interrupted by the second intron of the beta-globin gene (IVS2-654). The ISV2 intron contains mutations which cause mis-splicing of EGFP and premature termination of EGFP which results in a nonfluorescent protein product. […] Expression of the transgene was driven by the CMV promoter. Compounds, and related structures identified in the primary screen as potential splicing modulation were examined for their effects on cell toxicity in this follow up assay .
NCGC Assay Protocol Summary:
Toxicity Screening. Freshly thawed HeLa EGFP-654 cells were seeded in 5 ul of optimem media (Invitrogen) containing 2 % fetal calf serum (Hyclone) and 1x penicillin/streptomycin (Invitrogen) at a concentration of 500 cells per well in 1536-well plates. Cells were incubated overnight at 37C in 5% CO2. The next day, cells were treated with DMSO, 500 nM antisense ISV2 654 PNA control oligo, or library compound and allowed to grow at 37C in 5% CO2 for 2 days. Cells were treated with 5 ul/well of freshly prepared ATPlite (Perkin Elmer) and cells were allowed to lyse at room temperature for 5 minutes. Luminescence was captured on an Viewlux CCD imager (Perkin Elmer) using a 15 second integration time and cell death was measured by comparing compound treatments to DMSO treatment (no cell death).
Keywords: Thalassemia, beta-thalassemia, beta-globin, EGFP, ISV2 654, ISV2 705, SSO, PNA, antisense, splicing, ATPlite, toxicity, MLSMR, MLSCN, NIH Roadmap, qHTS, NCGC

Question: Which Potency does the source give for Nc1ncn([C@@H]2O[C@H](CO)[C@@H](O)[C@H]2O)c(=O)n1 here?
Answer: 1260 nM (active)

Question: Which Potency does the source give for NC1=NC(S)C2N=CN=C2N1 (centres undefined) here?
Answer: 316 nM (active)

Question: Which Potency does the source give for OCC1OC(n2cnc3c(=S)nc[nH]c32)C(O)C1O (centres undefined) here?
Answer: 3160 nM (active)

Question: Which Potency does the source give for N=c1ccn2c(n1)O[C@@H]1[C@@H](O)[C@H](CO)O[C@H]12 here?
Answer: inactive

Question: Which Potency does the source give for Nc1ncnc2c1nc(Br)n2C1OC(CO)C(O)C1O (centres undefined) here?
Answer: inactive

Question: Which Potency does the source give for OCC1OC(n2cnc3c(Cl)ncnc32)C(O)C1O (centres undefined) here?
Answer: inactive

Question: Which Potency does the source give for Cn1cnc([N+](=O)[O-])c1Sc1ncnc2nc[nH]c12 here?
Answer: 316 nM (active)

Question: With S=C1NC=NC2N=CNC12 (centres undefined) as the compound, how does the Potency read?
Answer: 199 nM (active)

Question: With O=c1[nH]c(=O)n(C2CC(O)C(CO)O2)cc1F (centres undefined) as the compound, how does the Potency read?
Answer: inactive

Question: With Nc1nc(=O)n(C2OC(CO)C(O)C2O)cc1Cl (centres undefined) as the compound, how does the Potency read?
Answer: inactive

Question: With Nc1ccn([C@H]2CC[C@@H](CO)O2)c(=O)n1 as the compound, how does the Potency read?
Answer: inactive

Question: Which Potency does the source give for CSc1ncnc2c1ncn2C1OC(CO)C(O)C1O (centres undefined) here?
Answer: 794 nM (active)

Question: For Nc1ncnc2c1nc(Cl)n2C1OC(CO)C(O)C1O (centres undefined), which Potency is on record?
Answer: inactive

Question: With Nc1nc(Cl)nc2c1ncn2[C@H]1C[C@H](O)[C@@H](CO)O1 as the compound, how does the Potency read?
Answer: inactive
